SMILES strings stand for the structures. About 480 (40%) of roughly 1,200 compounds were called active. No rule for the calls is given here. The set was probably picked from earlier hits. The list is a sample of the results. Measured potencies and affinities stand elsewhere.

The nature of the experiment: viability loss in human hepatoma cells – cell-based, CellTiter-Glo luminescence, cherry-pick, set 2, cytotoxicity control, dose response (AID 743395). As to conditions: HepG2 viability, CellTiter-Glo ATP luminescence, 72 h; series mostly up to 26 µM.
As for `O=C(N/N=C/c1cccs1)c1cccc(NC(=O)c2ccccc2Cl)c1`, the molecule was called inactive.

For `O=C(c1ccc(S(=O)(=O)NCC2CCCO2)cc1)N1CCN(c2cccc(Cl)c2)CC1` (stereo unspecified), the call was inactive.

With `O=C(CSc1nc2nn(-c3ccccc3)c(=O)c-2c2n1CCCCC2)Nc1ccc(OC(F)F)cc1`, the call was inactive.

On to `COc1cc(OC)c2c(-c3cccc(-c4ccc(OC)c(OC)c4)c3)cc(=O)oc2c1`, for which the molecule was called inactive.

Turning to `COc1cc(OC)c2c(-c3cccc(-c4ccc(OC)c(F)c4)c3)cc(=O)oc2c1`, the call was inactive.

On to `Cc1ccc(-c2cccc(-c3cc(=O)oc4ccc(C(C)(C)C)cc34)c2)cc1`, for which the molecule was called inactive.

Regarding `COc1ccc(-c2c(C)cc3oc(=O)cc(-c4ccccc4)c3c2C)cc1OC`, the molecule was called inactive.

In the case of `CN1C(=O)c2cccc3c(N)ccc(c23)C1=O`, the outcome was inactive.

Regarding `CC1Cc2nc(SCC(=O)N3CCOCC3)n(-c3ccccc3)c(=O)c2S1` (stereo unspecified), the call was inactive.

Regarding `COc1cc(/C=C(\CC(=O)O)c2nc3ccccc3s2)ccc1OCC(=O)Nc1ccccc1F`, the molecule was classed as inactive.

As to `CC(C)(C)c1ccccc1NC(=O)CN1C(=O)NC2(CCCCCC2)C1=O`, the outcome was inactive.

`CC(=O)Nc1ccc(-c2csc(NC(=O)CN3C(=O)NC4(CCCC4)C3=O)n2)cc1`: the molecule was called inactive.

For `O=C(NC1CCN(Cc2ccccc2)CC1)c1cc(S(=O)(=O)N2CCOCC2)ccc1Cl`, the molecule was classed as inactive.

On to `Cn1c(CC(=O)NN)c(Sc2ccccc2)c2ccccc21`, for which the result was inactive.

In the case of `COc1cc(/C=C(\C#N)C(=O)c2c[nH]c3ccccc23)cc(OC)c1O`, the call was inactive.

`CCCOc1cc(N(CC)CC)ccc1/C=C(/C#N)c1nc2ccc(C)cc2[nH]1`: the molecule was classed as inactive.

Turning to `O=C(Nc1ccn(CCCNC2CCN(Cc3ccccc3)CC2)c(=O)n1)OCc1ccccc1`, the call was inactive.

As to `Clc1ccc(N(CC2CO2)CC2CO2)cc1` (stereo unspecified), the result was inactive.

For the molecule `CC1=C(C(=O)N(C)C)CC(CC(=O)NCc2cccc3ccccc23)C(=O)N1CCCN1CCCC1=O` (stereo unspecified), the result was inactive.

Consider `Cc1cccc(NC(=O)CN2CCN(C(=O)CN3C(=O)NC4(CC(C)CC(C)(C)C4)C3=O)CC2)c1C` (stereo unspecified), for which the call was inactive.

Regarding `CCOc1ccc2c(c1)C(C)=CC(C)(C)N2S(=O)(=O)c1ccc(F)cc1`, the molecule was classed as inactive.

As to `COc1ccc(S(=O)(=O)N2CC[C@@H]3[C@@H](CO)N(C)c4ccc(-c5ccc(F)cc5)cc4[C@@H]32)cc1`, the molecule was classed as inactive.

For `COc1ccc2c(c1)C(O)C(CO)C(C(=O)O)C2` (stereo unspecified), the outcome was inactive.

Turning to `O=C(Cc1ccccn1)NCC[C@H]1CC[C@H](NC(=O)Nc2ccc(C(F)(F)F)cc2)[C@H](CO)O1`, the result was inactive.

Regarding `Fc1ccc2nc(C3CCN(Cc4nc(CC5CC5)no4)CC3)[nH]c2c1`, the molecule was classed as inactive.

For `N#C/C(=C(/O)c1ccc(Br)s1)c1nc2ccccc2[nH]1`, the result was inactive.

Source of the values: PubChem BioAssay AID743395 (Broad Institute, 2014).
